# Data taken from the supplement of paper PMC11624193, “Coupling cellular drug-target engagement to downstream pharmacology with CeTEAM” (Nature Communications, 2024).
# Counter-ions that a name gives are not always drawn. Unmarked numbers belong to inactive results.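 The calls were made as follows: active = log2 fold change beyond 2 SD from the library mean after excluding viability outliers; inactive = within 2 SD.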
# Molecular target: PARP1 L713F-nLuc biosensor (HCT116) (UniProt P09874)
# Assay: PARP1 L713F-nLuc/akaLuc ratio relative to DMSO control (biosensor stabilization) (fold change); higher = more PARP1 biosensor stabilization (target engagement / stabilizer), active = hit call of the paper
# Settings: stock concentration (mM; final µM = stock mM x 1): 10; 24 h
# Sequence of PARP1 L713F-nLuc biosensor (HCT116) (P09874 whole entry L713F, looked up): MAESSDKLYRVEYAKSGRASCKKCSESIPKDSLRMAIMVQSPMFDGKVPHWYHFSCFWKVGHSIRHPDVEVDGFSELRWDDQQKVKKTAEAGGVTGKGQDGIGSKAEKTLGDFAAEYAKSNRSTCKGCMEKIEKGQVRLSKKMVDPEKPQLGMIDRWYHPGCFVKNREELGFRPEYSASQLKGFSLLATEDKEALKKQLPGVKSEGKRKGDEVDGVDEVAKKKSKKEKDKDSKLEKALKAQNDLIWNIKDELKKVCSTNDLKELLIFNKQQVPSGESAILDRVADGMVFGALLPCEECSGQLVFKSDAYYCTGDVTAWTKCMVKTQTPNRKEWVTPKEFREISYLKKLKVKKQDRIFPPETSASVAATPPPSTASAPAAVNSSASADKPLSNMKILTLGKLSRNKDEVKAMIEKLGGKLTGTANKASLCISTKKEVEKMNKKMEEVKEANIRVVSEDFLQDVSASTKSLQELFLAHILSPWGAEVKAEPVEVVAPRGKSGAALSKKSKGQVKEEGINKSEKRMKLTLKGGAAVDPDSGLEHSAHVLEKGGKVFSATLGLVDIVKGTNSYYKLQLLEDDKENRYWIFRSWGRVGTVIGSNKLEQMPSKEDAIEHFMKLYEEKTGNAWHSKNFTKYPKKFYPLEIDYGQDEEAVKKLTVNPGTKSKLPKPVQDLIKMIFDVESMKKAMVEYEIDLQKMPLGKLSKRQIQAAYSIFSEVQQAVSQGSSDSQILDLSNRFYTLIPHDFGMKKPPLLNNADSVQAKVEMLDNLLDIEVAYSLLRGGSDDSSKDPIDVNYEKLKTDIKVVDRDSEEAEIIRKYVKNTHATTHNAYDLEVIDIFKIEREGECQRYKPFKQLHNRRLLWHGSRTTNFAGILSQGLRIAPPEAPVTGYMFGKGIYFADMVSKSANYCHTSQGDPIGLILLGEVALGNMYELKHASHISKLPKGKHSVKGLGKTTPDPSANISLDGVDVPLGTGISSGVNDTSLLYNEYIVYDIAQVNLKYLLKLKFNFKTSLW
row,Compound,PARP1 L713F-nLuc/akaLuc ratio
1,O=C(Nc1cccnc1)N1CCC(Cc2cccc(Oc3ccc(C(F)(F)F)cn3)c2)CC1,0.451
2,COc1cc2ncnc(Nc3cc(Br)c(O)c(Br)c3)c2cc1OC,1.37
3,CNC(=O)CN1CCC(Oc2cc3c(Nc4cccc(Cl)c4F)ncnc3cc2OC)CC1 [Sapitinib (AZD8931)],0.797
4,CC(O)c1cc(C(=O)N[C@@H](C)Cn2ccc(-c3ccc(C#N)c(Cl)c3)n2)n[nH]1 (stereo partly drawn) [Darolutamide (ODM-201)],0.613
5,Nc1ncnc2c1ncn2[C@@H]1O[C@H](C(=O)N2CCN(CC(=O)Nc3cccc4c3CNC4=O)CC2)[C@@H](O)[C@H]1O [EB-47 (dihydrochloride)],0.793
6,CC(C)c1c(-c2ccccc2)nc2c(C#N)c[nH]n2c1=O,0.786
7,C=CC(=O)N1C[C@H](Nc2ncnc3[nH]ccc23)CC[C@@H]1C [Ritlecitinib],1.01
8,CNCc1ccc(-c2[nH]c3cc(F)cc4c3c2CCNC4=O)cc1 [Rucaparib],5.36 (active)
